SMN2 splice enh: SMN2 splice variant enhancement; HEK293 SMN2-luciferase splicing reporter, luminescence, 30-36 h; Potency, µM (titrated, usually from 46.1 µM), for inactives: top-dose activity change, positive = activation, usual class: activators; 210,000 tested, 2.8% active; further: % of control where 0% means no effect; nearly all actives have a fitted effect of over 55% in size
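qHTS luciferase splicing reporter: luminescence rises when SMN2 exon 7 is included in transfected HEK293 cells. Compound exposure lasted 30-36 h at 37C, with 4.5 mM final sodium butyrate as control, followed by a ONE-Glo read.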
ELG1 repair inh: inhibitors of ELG1-dependent DNA repair in HEK293T cells; HEK293T ELG1-luciferase reporter, luminescence, 16 h; DNA damage induced by 5-fluorouridine; 330,000 tested, 2.3% active; AID 504467; Potency, µM (top dose mostly 46.1 µM), inactives show top-dose activity change, negative = inhibition, usual class: inhibitors; further: on the % scale 0 is the no-effect control and ±100 the full control effect; nearly all actives have a fitted effect of over 55% in size
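Reporter activity after DNA damage by 5-fluorouridine is monitored. Compound-treated cells incubate 16 hr at 37 °C, then ONE-Glo is added for 30 min before luminescence reading.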
ELG1 genotox: inducers of genotoxicity in HEK293T ELG1-luciferase cells | Potency, µM (highest dose often 46 µM), for inactives: at the highest dose activity change, positive = activation, usual class: activators | HEK293T ELG1-luciferase reporter, luminescence, 16 h | 330,000 tested, 1.3% active; further: % of control where 0% means no effect; nearly all actives have a fitted effect of over 60% in size
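After overnight (16 hr) compound treatment at 37 °C, ELG1-luciferase HEK293T cells were lysed with ONE-Glo; luminescence quantified 30 min later at room temperature.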
FLuc counter: counter-screen for miR-21 project: firefly luciferase inhibitors or activators; P08659; purified FLuc, Km substrates, luminescence inhibition; Potency, µM (top dose mostly 57.5 µM), for the others: at the top dose activity change, negative = inhibition, usual class: inhibitors; 360,000 tested, 6.9% active; AID 588342;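 further: plate controls were vehicle for no effect and reference inhibitor for full effect; nearly all actives have a fitted effect of over 55% in size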
Target sequence (P08659 whole entry, looked up): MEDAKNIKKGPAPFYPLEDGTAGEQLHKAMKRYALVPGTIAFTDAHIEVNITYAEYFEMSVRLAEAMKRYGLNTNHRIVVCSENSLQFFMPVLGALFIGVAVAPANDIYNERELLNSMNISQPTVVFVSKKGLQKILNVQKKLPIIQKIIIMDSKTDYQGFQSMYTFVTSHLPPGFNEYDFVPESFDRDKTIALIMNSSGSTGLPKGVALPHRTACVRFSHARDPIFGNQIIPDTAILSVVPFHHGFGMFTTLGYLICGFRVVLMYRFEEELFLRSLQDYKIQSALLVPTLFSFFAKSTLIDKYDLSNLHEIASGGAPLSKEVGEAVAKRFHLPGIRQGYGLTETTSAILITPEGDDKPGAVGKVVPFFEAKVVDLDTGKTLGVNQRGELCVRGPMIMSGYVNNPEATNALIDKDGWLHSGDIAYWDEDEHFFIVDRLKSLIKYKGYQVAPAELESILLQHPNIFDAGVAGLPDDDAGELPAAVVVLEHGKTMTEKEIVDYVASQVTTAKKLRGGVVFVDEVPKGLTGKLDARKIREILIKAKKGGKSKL
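Biochemical qHTS of compounds, final roughly 60 µM downward over six points, against 10 nM purified firefly luciferase using Km concentrations of substrates (10 uM D-luciferin, 10 uM ATP) in Tris acetate pH 7.5 buffer; luminescence output.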
Rab9 promoter act: Rab9 promoter activation; Potency, µM (highest dose often 9.22 µM), without a hit: at the top dose activation, negative = inhibition, usual class: activators; 320,000 tested, 2.8% active; AID 485297; Huh7 Rab9 promoter-luciferase reporter, luminescence, 24 h; further: % of control where 0% means no effect; nearly all actives have a fitted effect of over 60% in size
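Quantitative HTS format; Huh7 Rab9-luciferase reporter cells (1500/well) receive compound 2 h post-plating, incubate 24 h at 37 °C, then get luciferase reagent for 10 min before luminescence reading.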
NPC1 prom act: activators of NPC1 promoter | Huh7 NPC1 promoter luciferase reporter, 24 h | Potency, µM (doses to about 9.22 µM), inactives show at the top dose activation, usual class: activators | 320,000 tested, 2.4% active | AID 485313; further: % of control where 0% means no effect; nearly all actives have a fitted effect of over 60% in size
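Huh7 cells stably carrying NPC1 promoter–luciferase, plated in Opti-MEM with 10% FBS for 2 h, were exposed to compound in DMSO for 24 h at 37 °C; luciferase reagent was added for 10 min and luminescence read.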
* marks the source's active call; other numbers are inactive results; ? = inconclusive; . = not tested or not shown; [ ] = remark or other dose. An excerpt weighted towards active compounds, which were near 9.2% of everything screened. The call rests on the fitted dose curve; in most records, active means well fitted curve in the direction sought with a large enough effect; inconclusive means small, poorly fitted or top-dose-only effect, or another doubt; inactive means no such curve, though single readings can be large; an effect the other way counts as inactive or inconclusive. Potency means the concentration at half of the fitted maximal effect.

SMILES	SMN2 splice enh	ELG1 repair inh	ELG1 genotox	FLuc counter	Rab9 promoter act	NPC1 prom act
CCOc1ccccc1NC(=O)CSc1ccc2nnc(CCNS(=O)(=O)c3ccccc3)n2n1	.	.	.	-2%	.	.
COc1ccc(C(C[N+](=O)[O-])C2(c3ccc(OC)c(OC)c3)C(=O)c3ccccc3C2=O)cc1 (stereo not given)	25µM*	?	-13%	6µM*	?	28%
Oc1ccc(/C=N/Nc2cc(N3CCCC3)nc(N3CCCC3)n2)cc1	-34%	1%	-7%	-9%	1%	-1%
CN(C)/C=C(\C#N)C(=O)N/N=C/c1ccc(Cl)cc1	30%	16%	9%	17µM*	?	2.2µM*
CCC(=O)Oc1ccc(-c2cnc3ccccc3n2)cc1	?	?	?	0.3µM*	?	?
S=c1[nH]nc(-c2cccs2)n1/N=C/c1cn(-c2ccccc2)nc1-c1cccs1	.	?	?	0.67µM*	?	?
O=C(Nc1ccccn1)c1ccc2c(=O)n3c(nc2c1)CCCCC3	.	?	?	4.8µM*	0.56µM*	1µM*
COc1cc(OC)c(C(=O)O/N=C(\N)c2ccccc2)cc1OC	.	11%	8%	-16%	-2%[1.84 µM]	0%
Cn1c(CCN2CCN(c3ccccn3)CC2)nc2cc(NS(=O)(=O)c3ccccc3)ccc21	.	9.2µM*	-10%	-1%	-3%	-2%
Cn1c(NCc2ccccc2F)nc2ccccc21	13µM*	.	.	17µM*	.	.
COc1ccc(-c2nc3ccccc3o2)cc1NC(=O)COc1ccc(C(C)(C)C)cc1	5µM*	.	.	-1%	.	.
NS(=O)(=O)c1ccc(-c2ccc(/C=N/NC(=O)c3ccccc3O)o2)cc1	.	-15%	-4%	6.7µM*	-3%	-2%
CN(c1ccc(C(=O)Nc2cccnc2)cc1)S(=O)(=O)c1ccccc1	.	-25%	-12%	3%	-1%	-3%
COc1cccc(C(=O)N2CCCN(C)CC2)c1OC	.	1%	0%	0%	0%	-3%
Nc1nc(-c2ccc(Cl)cc2)nnc1-c1ccc(Br)cc1	.	?	?	?	1.1µM*	1.8µM*
COc1ccc(NC(=O)c2cc3cc(C)ccc3[nH]2)cc1	.	.	.	-1%	.	.
CCOC(=O)c1ccc(N(CC(=O)NC2CCCCC2)C(=O)CNC(=O)c2ccco2)cc1	.	-9%	3%	5%	-2%	3%
CCN(CC)S(=O)(=O)c1ccc2c(c1)N(CC(=O)N1CCCC1)C(=O)CO2	.	-7%	-3%	3%	4%	1%
Cc1ccc(F)cc1NC(=O)C12CC3CC(C1)CC(n1cnc([N+](=O)[O-])n1)(C3)C2	-15%	2%	0%	-1%	0%	-4%
Cc1[nH]n(C(N)=S)c(=O)c1N=Nc1cccc(Cl)c1	.	?	?	5.4µM*	?	?
Cc1c(C#N)c(O)[nH]c(=O)c1N=Nc1ccc(Cl)c(C(=O)O)c1	.	-4%	1%	4%	-1%[1.84 µM]	-1%
CCCCC[C@]12Cc3ccccc3C(O1)c1c(cc(C)oc1=O)O2	.	.	.	5%[11.5 µM]	-3%[1.84 µM]	-4%[1.84 µM]
Cc1ccc(C(=O)NC(=S)NCC2CCCO2)cc1 (stereo not given)	14µM*	?	?	17µM*	?	2.8µM*
COc1ccc2[nH]c(C)c(CCN(Cc3cccs3)C(=S)Nc3cccc(F)c3)c2c1	-66%	16µM*	-4%	1%	-8%	0%
CC1CCCN(C(=O)COC(=O)Cn2cnc3ccccc32)C1 (stereo not given)	.	21%	1%	.	.	.
SMILES	SMN2 splice enh	ELG1 repair inh	ELG1 genotox	FLuc counter	Rab9 promoter act	NPC1 prom act
O=C1/C(=C/c2ccccn2)SC(=S)N1CCc1ccccc1	.	?	?	-3%	3.5µM*	?
COC(=O)c1c(-c2ccc(OC)cc2)sc2cc3c(cc12)OCO3	.	?	?	9.5µM*	1%	?
Cc1ccc(-c2cc(N)nc(-c3ccccc3)c2)cc1	.	?	?	13µM*	21%	24%
COc1ccc(OC)c(C2NC(=O)NC(C)=C2C(=O)Nc2cc(C)cc(C)c2)c1 (stereo not given)	3%	.	.	-8%	.	.
O=C(Sc1cccc2cccnc12)c1ccccc1Br	.	?	14%	24µM*	-23%	-33%
CCOP(=O)(OCC)C(Nc1ccccc1)c1ccccc1C(F)(F)F (stereo not given)	.	?	-8%	-2%	-4%	2%
Cn1nc(C(C)(C)C)cc1NC(=O)Nc1cc(Cl)cc(Cl)c1	.	12%	-7%	-3%	-12%	1%
NC(=O)c1ccccc1OCC(=O)Nc1ccc2c(c1)CCC2	.	?	6%	15µM*	?	22%
CCOC(=O)C1CCN(C(=O)Cn2nc(C)n3nc(-c4ccc(CC)cc4)cc3c2=O)CC1	.	4%	0%	?	10%	1%
O=C1NN(c2ccccc2)C(=O)/C1=C\c1ccc(-c2cc([N+](=O)[O-])ccc2O)o1	.	6%	1%	15µM*	-4%	-3%
Brc1ccccc1-c1nc(-c2ccccc2)no1	4µM*	?	?	0.95µM*	3.5µM*	27%
Cn1c(CCC(=O)Nc2ccc(F)cc2)nc2cc(S(=O)(=O)N3CCOCC3)ccc21	.	2%	-10%	3%	-6%	-1%
Cc1ccc(/C(N)=N/OC(=O)c2cc(-c3ccccc3)nc3ccccc23)cc1	7%	3%	0%	13µM*	-1%	0%
O=C(NC1CCCC1)c1ccc(CS(=O)(=O)Cc2ccccc2F)o1	.	?	-1%	1%	0%	0%
COc1cc(/C=C(\C#N)c2nc3ccccc3n2C)cc(OC)c1O	-13%	?	-8%	?	-1%	0%
CNC(=O)/C(C#N)=C/c1c(N2CC(C)OC(C)C2)nc2ccccn2c1=O (stereo not given)	2%	3%	2%	-2%	-12%	1%
CCC(=O)c1ccc(OCC(=O)NCC2COc3ccccc3O2)cc1 (stereo not given)	.	6%	2%	4%	-7%	2%
CCCCC(=O)Nc1ccc(C(=O)Nc2nc(CC(=O)OCC)cs2)cc1	-12%	-25%	-1%	19µM*	-4%	-3%
CCC/C=C(\CCC)C(NC(=O)c1cccs1)c1ccc(C(=O)OC)cc1 (stereo not given)	-32%	.	.	.	.	.
COc1ccccc1NC(=O)CN1C(=O)CC(c2ccc(C)c(C)c2)=Nc2ccccc21	.	.	.	13µM*	.	.
COc1ccccc1CNC(=O)c1ccc2nc(N3CCCCC3)sc2c1	-13%	.	.	?	.	.
CCOc1ccc2nc(SCC(=O)N3CCN(C(=O)c4ccco4)CC3)sc2c1	-14%	?	-9%	17µM*	-6%	0%

Bioassay records as filed in PubChem.
